# Biological target: Metabotropic glutamate receptor 4 (Homo sapiens) (UniProt Q14833)
# Assay: agonist response potentiation at mGlu4 receptor – cell-based, GIRK thallium flux, mechanism study for group III mGlu PAM project, late-stage follow-up (AID 743466)
# Conditions: mGlu4/GIRK cells, glutamate CRC fold shift, at 10 µM, stronger effect = higher value
# Metabotropic glutamate receptor 4 (Homo sapiens), sequence (Q14833 whole entry, looked up): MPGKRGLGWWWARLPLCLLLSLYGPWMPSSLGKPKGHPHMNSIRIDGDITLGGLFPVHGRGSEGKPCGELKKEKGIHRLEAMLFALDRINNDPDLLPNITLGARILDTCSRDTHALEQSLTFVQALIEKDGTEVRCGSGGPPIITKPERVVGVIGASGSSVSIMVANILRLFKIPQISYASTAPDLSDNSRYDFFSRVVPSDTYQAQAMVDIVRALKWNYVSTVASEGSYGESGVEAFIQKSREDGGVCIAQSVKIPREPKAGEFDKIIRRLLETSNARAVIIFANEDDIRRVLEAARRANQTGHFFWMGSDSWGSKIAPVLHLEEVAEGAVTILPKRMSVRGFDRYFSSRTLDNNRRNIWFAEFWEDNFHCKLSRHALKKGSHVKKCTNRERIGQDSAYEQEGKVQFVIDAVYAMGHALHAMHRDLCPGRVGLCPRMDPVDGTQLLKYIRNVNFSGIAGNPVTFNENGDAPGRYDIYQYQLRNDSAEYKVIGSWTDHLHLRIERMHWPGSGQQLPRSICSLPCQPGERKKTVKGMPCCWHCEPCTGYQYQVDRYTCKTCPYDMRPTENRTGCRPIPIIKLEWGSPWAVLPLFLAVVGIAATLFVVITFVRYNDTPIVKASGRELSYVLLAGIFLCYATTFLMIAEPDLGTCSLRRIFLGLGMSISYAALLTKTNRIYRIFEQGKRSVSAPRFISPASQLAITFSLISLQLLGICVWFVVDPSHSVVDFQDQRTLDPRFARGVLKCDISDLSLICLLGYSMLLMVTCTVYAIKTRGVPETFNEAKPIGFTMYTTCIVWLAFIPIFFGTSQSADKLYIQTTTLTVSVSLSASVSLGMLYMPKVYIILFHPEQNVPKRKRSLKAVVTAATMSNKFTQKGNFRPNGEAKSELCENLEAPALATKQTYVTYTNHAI
smiles,measurement,value
COC(=O)c1ccc(-n2c(C)cc(C(=O)CSc3ccc(NC(C)=O)cc3)c2C)cc1,fold shift,1.84

# Source: PubChem BioAssay AID743466 (Vanderbilt Specialized Chemistry Center, 2014)
